Laboratory results reported in PubChem BioAssay.
A number with no mark means an inactive call. Activity calls are given as the source filed them.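 How the source made its calls: active means inhibition above the hit cutoff set in the earlier primary screen (cut at about 27% in these data); inactive means the rest.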

Molecular target: Protein phosphatase methylesterase 1 (Homo sapiens) (UniProt Q9Y570)
Test: human PME-1 methylesterase inhibition confirmation – biochemical, fluorescence polarization, FP-Rh probe, triplicate (AID 2171);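 further: 0% = enzyme with DMSO and 100% = wells lacking PME-1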
Conditions: recombinant PME-1, FP-Rh probe fluorescence polarization; at 5.9 µM; stronger effect = higher value

Protein phosphatase methylesterase 1 (Homo sapiens), sequence (Q9Y570 whole entry, looked up): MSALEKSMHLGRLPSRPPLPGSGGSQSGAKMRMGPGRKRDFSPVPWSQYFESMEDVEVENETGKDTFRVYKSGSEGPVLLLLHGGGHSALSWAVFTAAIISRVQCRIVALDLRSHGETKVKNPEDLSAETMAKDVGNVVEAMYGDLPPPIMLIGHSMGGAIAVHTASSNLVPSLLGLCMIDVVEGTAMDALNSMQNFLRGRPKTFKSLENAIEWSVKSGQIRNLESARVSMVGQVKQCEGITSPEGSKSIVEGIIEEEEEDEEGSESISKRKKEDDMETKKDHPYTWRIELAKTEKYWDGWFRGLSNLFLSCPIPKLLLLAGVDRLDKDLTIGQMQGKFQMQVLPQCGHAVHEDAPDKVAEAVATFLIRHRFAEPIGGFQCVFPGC

| SMILES | inhibition |
| --- | --- |
| COc1ccc(O)c(/C=N/Nc2nc(C)cc(-c3ccccc3)n2)c1 | 39% (active) |
| CCCn1nc([N+](=O)[O-])c(C(C#N)c2nc3ccccc3o2)c(Cl)c1=O (stereo unspecified) | 36.5% (active) |
| Cn1c(=O)c(Nc2ccc(Cl)cc2)c2c3c(cccc31)C(=O)c1ccccc1-2 | 62.5% (active) |
| COc1cc2c(C#N)c(N3CCN(c4ccccc4OC)CC3)nc(N)c2c(N)n1 | 78% (active) |
| COc1ccc(N2CCN(C(=O)C3CCN(S(=O)(=O)c4ccc(F)cc4)CC3)CC2)cc1 | 59.1% (active) |
| Cc1cccc2cc(C#N)c(SCC#N)nc12 | 3.95% |
| Fc1ccc2nc(Nc3nc4cc5c(cc4s3)OCCO5)sc2c1 | 77.5% (active) |
| CCOc1ccccc1/C=C(\C#N)C(=O)Nc1cccc(C(=O)O)c1 | 5.46% |
| CCC1(C)Cc2c(sc3nc(NN)n(C)c(=O)c23)CO1 (stereo unspecified) | -1.24% |
| C/C(=N/Nc1ccnc2cc(Cl)ccc12)c1ccc(O)cc1 | 10.9% |
| Cc1cc(SCC(=O)N/N=C/c2ccc(O)c(O)c2O)c(C)cc1Br | -9.75% |
| Cc1cc(N/N=C/c2ccc(O)cc2O)nc(-c2ccccc2O)n1 | 39.8% (active) |
| O=C1c2ccccc2-c2onc3ccc(NCc4ccco4)c1c23 | 84.5% (active) |
| Cc1ccc(NC(=O)COc2cccc(/C=C3\SC(=S)N(CCC(=O)O)C3=O)c2)cc1Cl | 26% |
| Cc1sc2ncnc(OCC(=O)N3CCN(S(=O)(=O)c4ccc(Cl)cc4)CC3)c2c1C | 11.1% |
| CC(=O)N1CCN(c2ccc(NC(=S)NC(=O)COc3ccc(C(C)(C)C)cc3)cc2)CC1 | 26.1% |
